The source of these data is PubChem BioAssay (EPA / NIEHS).

Values joined by “and” are separate entries in the source; they are usually repeats but may differ in a detail not shown here. Equal entries are not always repeated. Active and inactive are the calls of the source. The calls were made as follows: active = hit-call score of the fitted dose curve at least 0.9, where 1 is the maximum; inactive = score below 0.9.

Read-out in assay [1]: TIMP metallopeptidase inhibitor 2 (TIMP2), TIMP2 (gene 7077)
The assay is described as follows: BSK_KF3CT_TIMP2: BioMAP Diversity Plus: KF3CT Assay for TIMP metallopeptidase inhibitor 2 (TIMP2) Biomarker Activity (AID 2283071). The settings on record: primary human keratinocytes with fibroblasts; actives raise or lower the signal. The gist of the method: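 TIMP-2 measured by ELISA at 24 h in human keratinocyte/fibroblast primary co-cultures exposed to chemicals. Both increases and decreases were fitted against DMSO. Parallel cultures were stained with SRB for total protein as an overt-cytotoxicity check.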

Read-out in assay [2]: Transforming growth factor beta 1 (TGFb1), TGFB1 (gene 7040)
The assay is described as follows: BSK_KF3CT_TGFb1: BioMAP Diversity Plus: KF3CT Assay for Transforming growth factor beta 1 (TGFb1) Biomarker Activity (AID 2283072). The settings on record: primary human keratinocytes with fibroblasts; actives raise or lower the signal. The gist of the method:
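ELISA quantifies TGF-b1 at 24 h post-dose in a primary human skin co-culture of keratinocytes and fibroblasts, with gain or loss judged against DMSO. Parallel SRB total-protein staining flags overt cytotoxicity.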

Read-out in assay [3]: C-C motif chemokine 2 (Homo sapiens) (UniProt P13500)
The assay is described as follows: BSK_KF3CT_MCP1: BioMAP Diversity Plus: KF3CT Assay for Monocyte Chemoattractant Protein 1 (MCP1/CCL2) Biomarker Activity (AID 2283073). The settings on record: primary human keratinocytes with fibroblasts; actives raise or lower the signal. The gist of the method: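 Human keratinocyte plus foreskin fibroblast primary co-culture exposed to chemical for 24 h. MCP-1 levels measured by ELISA. Bidirectional curve fitting relative to DMSO negative control as baseline.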

Read-out in assay [4]: Matrix Metallopeptidase 9 (MMP9), MMP9 (gene 4318)
The assay can be described thus: BSK_KF3CT_MMP9: BioMAP Diversity Plus: KF3CT Assay for Matrix Metallopeptidase 9 (MMP9) Biomarker Activity (AID 2283074).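 As to AC50: MMP9 protein level quantified by ELISA in the co-culture.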 The settings on record: primary human keratinocytes with fibroblasts; actives raise or lower the signal. The essentials: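 ELISA read-out of MMP-9 at 24 h post-dosing in a co-culture of human skin keratinocytes and foreskin fibroblasts. Gain or loss of signal was fitted in both directions against DMSO.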

Read-out in assay [5]: urokinase plasminogen activator (uPA), PLAU (gene 5328)
The assay can be described thus: BSK_KF3CT_uPA: BioMAP Diversity Plus: KF3CT Assay for urokinase plasminogen activator (uPA) Biomarker Activity (AID 2283075). The conditions noted are these: primary human keratinocytes with fibroblasts; actives raise or lower the signal. The essentials: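 Skin co-culture (keratinocytes + foreskin fibroblasts), human primary; 24 h post-dose; uPA by ELISA; gain/loss fit vs DMSO baseline.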

Read-out in the next assay: CD40, CD40 (gene 958)
The assay can be described thus: BSK_LPS_CD40: BioMAP Diversity Plus: LPS Assay for CD40 Biomarker Activity (AID 2283076). The settings on record: primary human HUVEC with PBMC; actives raise or lower the signal. The gist of the method: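 Primary human umbilical vein endothelial cells co-cultured with peripheral blood mononuclear cells, LPS-stimulated, were dosed with chemical and read 24 h later. CD40 levels were measured by ELISA and fitted bidirectionally against DMSO as negative control and baseline.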

Read-out in assay [6]: E-selectin (Homo sapiens) (UniProt P16581)
The assay is described as follows: BSK_LPS_Eselectin: BioMAP Diversity Plus: LPS Assay for Eselectin Biomarker Activity (AID 2283077). The settings on record: primary human HUVEC with PBMC; actives raise or lower the signal. The essentials:
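Human umbilical vein endothelial cells co-cultured with peripheral blood mononuclear cells under LPS stimulation; E-selectin measured by ELISA 24 h after chemical dosing. Activity fitted bidirectionally against DMSO as negative control and baseline.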

Read-out in assay [7]: Interleukin-8 (IL8), CXCL8 (gene 3576)
The assay is described as follows: BSK_LPS_IL8: BioMAP Diversity Plus: LPS Assay for Interleukin-8 (IL8) Biomarker Activity (AID 2283078). The settings on record: primary human HUVEC with PBMC; actives raise or lower the signal. The essentials:
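Human umbilical vein endothelial cells co-cultured with PBMC were stimulated with LPS; IL-8 levels were measured by ELISA 24 h after chemical dosing. Activity was fitted bidirectionally against DMSO as negative control and baseline.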

A short description of assay [8]: BSK_LPS_SRB: Viability Assessment in the BioMAP Diversity Plus: LPS Assay (AID 2283079).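 Also: total protein by sulforhodamine B absorbance as a cytotoxicity measure; measured one day after compound addition.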 The conditions noted are these: primary human HUVEC with PBMC. The gist of the method: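 Human umbilical vein endothelial cells co-cultured with PBMC (LPS system) were dosed for 24 h. Total protein was stained with 0.1% sulforhodamine B after 10% TCA fixation, read at 560 nm, and fitted bidirectionally against DMSO baseline.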

Read-out in assay [9]: Interleukin-1 alpha (IL1a), IL1A (gene 3552)
The assay is described as follows: BSK_KF3CT_IL1a: BioMAP Diversity Plus: KF3CT Assay for Interleukin-1 alpha (IL1a) Biomarker Activity (AID 2283070). The conditions noted are these: primary human keratinocytes with fibroblasts; actives raise or lower the signal. The essentials:
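Primary skin co-culture (keratinocytes, foreskin fibroblasts), 24 h exposure; ELISA for IL-1a; bidirectional curve fit vs DMSO.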

E-selectin (Homo sapiens), sequence (P16581 whole entry, looked up): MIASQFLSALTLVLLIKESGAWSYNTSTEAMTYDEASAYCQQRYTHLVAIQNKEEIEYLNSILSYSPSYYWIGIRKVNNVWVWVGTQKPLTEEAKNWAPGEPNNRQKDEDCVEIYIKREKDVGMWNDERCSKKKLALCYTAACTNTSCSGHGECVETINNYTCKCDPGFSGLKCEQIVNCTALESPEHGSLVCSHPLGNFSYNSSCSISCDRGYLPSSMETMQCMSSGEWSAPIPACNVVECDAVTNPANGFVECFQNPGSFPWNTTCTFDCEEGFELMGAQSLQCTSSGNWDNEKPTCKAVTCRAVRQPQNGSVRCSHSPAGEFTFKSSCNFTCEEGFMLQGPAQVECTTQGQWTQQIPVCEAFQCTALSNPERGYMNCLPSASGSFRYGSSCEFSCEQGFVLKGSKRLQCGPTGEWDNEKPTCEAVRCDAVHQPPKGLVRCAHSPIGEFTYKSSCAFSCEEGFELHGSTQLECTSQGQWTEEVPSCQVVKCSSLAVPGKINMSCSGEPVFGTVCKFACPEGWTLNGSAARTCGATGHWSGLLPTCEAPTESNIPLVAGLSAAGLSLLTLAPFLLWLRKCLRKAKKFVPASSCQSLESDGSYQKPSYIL

The AC50 is the concentration giving half of the maximal activity seen. Regarding `Oc1c(Cl)cc(Cl)c(Cl)c1Cl`, the AC50 in [1] was 11.4 µM (active); in assay [2], 20 µM (active); in assay [3], 20 µM (active); in assay [4] it was 20 µM (active); with CD40, CD40 (gene 958), 20 µM (active); in [6], 30.7 µM (active). In [8], the AC50 was 20 µM (active). In addition, the result in assay [5] and in assay [7] was inactive.
As to `C=CC(=O)OCCCCCCOC(=O)C=C`, the AC50 in assay [1] is 20 µM (active); in assay [2], 3.97 µM (active); in [4], 12.5 µM (active); in assay [5], 20 µM (active); with CD40, CD40 (gene 958) it was 7.82 µM (active); in assay [6], 9.18 µM (active). Moreover, the AC50 is 4.79 µM (active) in assay [7] and 20 µM (active) in [8]. The outcome in assay [3] was inactive.
With `c1ccc(Nc2cccc3ccccc23)cc1`, the AC50 in [9] was 29.8 µM (active) and 28.6 µM (active); in [1], 34.5 µM (active) and 33.3 µM (active); in [3], 28.8 µM (active) and 26.7 µM (active); in assay [4] it was 31.3 µM (active) and 31.7 µM (active); in [5], 33.8 µM (active) and 32.2 µM (active); with CD40, CD40 (gene 958), 22.9 µM (active) and 30.7 µM (active). In addition, in assay [8], the half-maximal activity concentration (AC50) is 31.5 µM (active) and 32.4 µM (active).
As for `CC/C=C\CCOC(=O)c1ccccc1O`, the AC50 is 14.7 µM (active) in assay [1]; 14.5 µM (active) in assay [2]; 29.8 µM (active) in assay [5]; 36.2 µM (active) with CD40, CD40 (gene 958); 38.1 µM (active) in assay [6]; 33.5 µM (active) in [7]. Further, the AC50 in assay [8] is 30.7 µM (active). The result in assay [3] and in assay [4] was inactive.
Turning to `O=C(Oc1ccccc1)c1ccccc1C(=O)Oc1ccccc1`, the result in assay [9], in assay [1], in assay [2], in assay [3], in assay [4] and in [5] was inactive. Also, the outcome with CD40, CD40 (gene 958) is “inactive”; in [6], “inactive”; in [7] it was “inactive”; in assay [8], “inactive”.
Regarding `CCCCCCOC(=O)CCCCC(=O)OCCCCCC`, the outcome in assay [9], in assay [1], in assay [2], in [3], in assay [4] and in assay [5] was inactive. In addition, the outcome with CD40, CD40 (gene 958) is “inactive”; in [6], “inactive”; in assay [8] it was “inactive”.
With `O=C1CCCCCCCCCCC1`, the outcome in [9], in assay [1], in assay [2], in [3], in [4] and in assay [5] was inactive. In addition, the outcome with CD40, CD40 (gene 958) was “inactive”; in assay [6] it was “inactive”; in assay [7] it was “inactive”; in assay [8], “inactive”.
For the compound `Nc1ccc(C(=O)O)cc1`, the outcome was “inactive” in assay [1]; “inactive” in [2]; “inactive” in assay [3]; “inactive” in [4]; “inactive” in assay [5]; “inactive” in the assay with CD40, CD40 (gene 958). In addition, the result in assay [6], in [7] and in assay [8] was inactive.
As for `O=C(Cl)c1c(Cl)c(Cl)c(C(=O)Cl)c(Cl)c1Cl`, the result in assay [9], in [1], in assay [2], in assay [3], in assay [4] and in [5] was inactive. In addition, the outcome is “inactive” in the assay with CD40, CD40 (gene 958); “inactive” in assay [6]; “inactive” in assay [8].
For `C=CC(=O)NC(C)(C)C`, the outcome in assay [1] is “inactive”; in assay [2], “inactive”; in assay [3], “inactive”; in [4] it was “inactive”; in [5], “inactive”; with CD40, CD40 (gene 958), “inactive”. Moreover, the outcome in [6], in [7] and in [8] was inactive.
Take `COC(OC)(C(=O)c1ccccc1)c1ccccc1`: the result in assay [9], in assay [1], in assay [2], in assay [3], in [4] and in [5] was inactive. Further, the outcome with CD40, CD40 (gene 958) was “inactive”; in assay [6], “inactive”; in assay [8] it was “inactive”. Besides, the AC50 in assay [7] was 0.016 µM (active).
For `CC=C(C)C=CC=C(C)C`, the AC50 in assay [9] was 16 nM (active); in assay [4], 20 µM (active); in [5], 3.13 µM (active); with CD40, CD40 (gene 958), 7.42 µM (active). Besides, the result in assay [1], in assay [2], in assay [3], in assay [6], in [7] and in assay [8] was inactive.
Regarding `Cc1ccc([N+](=O)[O-])cc1N`, the outcome in assay [1] is “inactive”; in [2], “inactive”; in [3], “inactive”; in [4] it was “inactive”; in assay [5], “inactive”; in the assay with CD40, CD40 (gene 958), “inactive”. The result in assay [6], in assay [7] and in assay [8] was inactive.
As for `CCCCC1C(=O)N(c2ccccc2)N(c2ccccc2)C1=O`, the outcome in assay [9], in assay [1], in assay [2], in assay [3], in assay [4] and in assay [5] was inactive. Further, the outcome is “inactive” in the assay with CD40, CD40 (gene 958); “inactive” in [6]; “inactive” in assay [8].
